From PubChem BioAssay AID686979 (National Center for Advancing Translational Sciences (NCATS), 2013)
Among all 420,000 compounds or so, about 50,000 (12%) were called active. Another 26% or so got no clear call; they are omitted. Only a selection was taken, and actives are over-represented in it overall. Values without a mark were called inactive. Calls come from the whole dose curve; as a rule, active = well fitted inhibition curve with a large enough effect; inconclusive = small, poorly fitted or top-dose-only effect; inactive = flat fitted curve, though single readings scatter.

assay: qHTS for Inhibitors of human tyrosyl-DNA phosphodiesterase 1 (TDP1): qHTS in cells in presence of CPT; conditions: chicken DT40 Tdp1-/-;hTDP1 cells + 20 nM CPT, ATP luminescence, 48 h; series mostly up to 46.2 µM; activity change, negative = growth inhibition: at the top concentration; note: nearly all actives have a fitted effect of over 55% in size
In short: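 Cell growth measured by CellTiter-Glo luminescence after a minimum 48 h, 37 C compound exposure with 20 nM CPT in Tdp1-knockout DT40 cells stably expressing hTDP1, seeded 400/well; qHTS titration format.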
% is set by controls: 0 for no effect and ±100 for the full control effect; potency is the fitted concentration of half-maximal effect.

Compound | activity change, negative = growth inhibition [%] | Potency
C/C(CC(=O)NC(C)(C)C)=N\NC(=O)c1ccco1 | 5.55 | –
COc1ccccc1CNC(=O)Cn1cc2c(n1)CCCC2 | 5.72 | –
COc1ccc(NC(=O)c2oc3ccc(S(=O)(=O)N4CCOCC4)cc3c2C)cc1 | – | 11.6 µM (active)
COc1cc(C(=O)N2CCN(C3CCC(C)CC3)CC2)cc(OC)c1OC (stereo not drawn) | -24.6 | –
N#CC1(NC(=O)COC(=O)CCN=C2NS(=O)(=O)c3ccccc32)CCCCC1 | 12.3 | –
CC(=O)Nc1cc(-c2ccccc2F)cn2c(-c3cccc(C(F)(F)F)c3)cnc12 | -101 | –
Cc1ccccc1CCNC(=O)C1CCC(=O)N(Cc2ccc(Cl)cc2)C1 (stereo not drawn) | -27.1 | –
CCOC(=O)[C@]12CCCC=C1N(CCC1=CCCCC1)C(=O)[C@H](CC(=O)NCCCOC)C2 | – | 14.6 µM (active)
Cc1cccc(OCCSc2nc3ccc(NC(=O)COc4ccccc4C)cc3s2)c1 | -21.3 | –
Cc1cc(N2C(=O)C(=O)/C(=C(/O)c3ccccc3)C2c2cccc(Br)c2)no1 (stereo not drawn) | -28.5 | –
COc1cccc(C(=O)NC2=NC(c3ccc(N(C)C)cc3)CC(=O)N2)c1 (stereo not drawn) | -17.6 | –
FC(F)(F)c1nnc2ccc(N3CCN(c4ccccc4)CC3)nn12 | -0.987 | –
Cc1ccc(C(=O)Oc2coc(CSc3nnc(NC(=O)c4cccs4)s3)cc2=O)cc1C | -13.4 | –
O=C(CSc1ncn[nH]1)NCc1ccc2c(c1)OCO2 | 11.8 | –
CCOC(=O)C1CCN(C(=O)CN2C(=O)NC(C)(c3ccc4cc(OC)ccc4c3)C2=O)CC1 (stereo not drawn) | – | 18.4 µM (active)
O=C(Cc1ccccc1)Nc1c(Cl)ccc2nsnc12 | -1.89 | –
O=C(NCc1ccccc1)C1=C[C@@H](C2CCCCC2)C[C@@H](OCc2ccc(CO)cc2)O1 | – | 16.4 µM (active)
CC(=O)OC(COc1ccc(F)cc1)Cn1cnc2ccccc21 (stereo not drawn) | -18.6 | –
CS(=O)(=O)N1CCCC(C(=O)Nc2ccccc2C(F)(F)F)C1 (stereo not drawn) | 0.592 | –
Cc1nnc(NC(=O)Nc2ccc(Cl)c(Cl)c2)s1 | – | 23.1 µM (active)
CC(=O)c1ccc(NC(=O)C(C)NCc2ccc(Cl)cc2)cc1 (stereo not drawn) | -18.7 | –

Compound | activity change, negative = growth inhibition [%] | Potency
Cc1cc(C)cc(OCC(=O)Nc2c(C(=O)c3ccccc3)oc3ccccc23)c1 | -27.4 | –
N#C[C@]1(S(=O)(=O)c2ccccc2)C[C@@H]2ON=C(c3cccc(Br)c3)[C@@H]2C1 | – | 9.2 µM (active)
CC(=O)Nc1ccc(N2CCOCC2)c(C(=O)Nc2cccc(C)c2)c1 | – | 13 µM (active)
Cc1cc(C)c2c(n1)sc1c(=O)n(-c3ccccc3)c(=O)[nH]c12 | 1.18 | –
COc1cc(C)c(C)cc1S(=O)(=O)N1CCCc2ccccc21 | – | 16.4 µM (active)
Brc1cccc(-c2nnn3c2nc(NC2CCCCC2)c2ccccc23)c1 | 0.81 | –
CCN(CC)c1ccc(C(=O)Nn2c(C)nc3ccccc3c2=O)cc1 | -17.4 | –
COC(=O)[C@]12CCCCC=C1N(Cc1ccc3c(c1)OCO3)C(=O)[C@H](CC(=O)N1CCOCC1)C2 | 8.29 | –
O=C1/C(=C/c2cccs2)CCc2ccccc21 | -33 | –
CN(NC(=O)c1ccccc1)c1nc2ccccc2nc1C(F)(F)F | – | 8.2 µM (active)
COc1cccc(/C=C2\C=C(c3ccc(C)cc3)OC2=O)c1OC(C)=O | 8.2 | –
Cc1cccnc1NC(=O)Cn1c(=O)oc2ccccc21 | -1.84 | –
CCOC(=O)c1cnc(SCC(=O)NCc2ccco2)nc1N | -2.75 | –
C=C(C)COc1ccc(-c2n[nH]c(C)c2-c2ccccc2)c(O)c1 | – | 14.6 µM (active)
COc1ccc2c(c1)C(C)=CC(C)(C)N2C(=O)CNCc1ccc2c(c1)OCO2 | – | 20.6 µM (active)
CCOc1ccc(CN2CCN(Cc3ccc(C)o3)CC2CCO)cc1 (stereo not drawn) | -29 | –
Cc1nn(CCOc2ccc(Br)cc2)c(C)c1[N+](=O)[O-] | 6.55 | –
CCCCOc1ccc(CSC(=N)N)cc1[N+](=O)[O-] | – | 13 µM (active)
C=C(C)CNC(=S)N/N=C/c1ccccc1OCC(=O)O | -5.81 | –
CCN1C[C@@H]2[C@@H]3C(=O)N(Cc4ccccc4)C(=O)[C@@H]3[C@](C)(C1=O)N2C(=O)c1ccc(C(C)(C)C)cc1 | -20.1 | –
CC(C)Oc1ccc(CN2CCC(n3nccc3NC(=O)c3cccnc3)CC2)cc1 | -19.1 | –

Compound | activity change, negative = growth inhibition [%] | Potency
Cc1cc(C)c(NC(=O)CN2C(=O)NC(Cc3ccccc3)C2=O)c(C)c1 (stereo not drawn) | -14.1 | –
COc1ccc(C2NC(=O)N(C)C3=C2C(=O)N(c2ccc(C(=O)O)cc2)C3)cc1 (stereo not drawn) | -7.11 | –
Cc1cccc(C)c1NC(=O)c1ccc(CN2CCc3ccccc3C2)cc1 | – | 20.6 µM (active)
O=C(NNC(=O)c1csc(-c2cccnc2)n1)Nc1ccc(Cl)cc1 | -15 | –
O=C1OC(C(=O)Nc2cccc(Br)c2)Cc2ccccc21 (stereo not drawn) | 8.89 | –
O=c1c2c3c(sc2n(CCN2CCCC2)c(=O)n1Cc1ccccc1)CCCCC3 | – | 13 µM (active)
O=C(NCc1cccnc1)c1ccccc1NC(=O)c1c(F)cccc1F | -10.2 | –
CCOc1ccc(CNC(=O)c2cccc(Nc3nc4ccccc4n4nnnc34)c2)cc1OC | -12 | –
O=C(NCCOc1ccccc1)c1ccccc1 | 1.35 | –
Cc1ccc(C)c(S(=O)(=O)n2nc(C)c(S(=O)(=O)N3CCC(C)CC3)c2C)c1 | -7.4 | –
Cc1c(NS(=O)(=O)c2ccc(Cl)cc2)c(=O)n(-c2ccccc2)n1C | -2.45 | –
N#Cc1ccc(Oc2ccc(C(F)(F)F)cc2NC(=O)c2ccc(F)cc2)cc1 | -18.8 | –
O=C(COc1ccc2ccc(=O)oc2c1)NCC(O)c1ccccc1 (stereo not drawn) | 9.18 | –
Cc1ccccc1NC(=O)Cc1nc(COC(=O)c2ccc(C(F)(F)F)cc2)cs1 | -13 | –
Cc1ccc(C(=O)NCCNS(=O)(=O)c2ccccc2)cc1 | -14.4 | –
COC(=O)c1ccc2c(c1)S(=O)(=O)NC2C (stereo not drawn) | 7.67 | –
CN(C(=O)CCN1C(=O)/C(=C/c2ccccc2F)SC1=S)C1CCS(=O)(=O)C1 (stereo not drawn) | -94.6 | –
CCCCN(C)CCCNC(=O)CN1N=C(c2ccc(OC)cc2)CCC1=O | -11.1 | –
CC1(C)Oc2ccc3ccc(=O)oc3c2/C(=N/O)C1=O | 10.3 | –
O=C(COC(=O)c1ccccc1)c1ccc2c(c1)OCCO2 | 4.32 | –
Cc1ccc(N/C=C/C(=O)c2ccccc2)cc1C | 0.497 | –
